Results filed as inconclusive are left out. Activity calls are given as the source filed them. The calls were made as follows: active = hit-call score of the fitted dose curve at least 0.9, where 1 is the maximum; inconclusive = response in the unintended direction; inactive = score below 0.9.
What follows are molecules tested against Nuclear receptor subfamily 1 group I member 3 (Homo sapiens) (UniProt Q14994) (assay: ATG_CAR_TRANS: Attagene TRANS-FACTORIAL HepG2 Assay for human Constitutive Androstane Receptor (CAR) (AID 2282969;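 also: activators raise reporter mRNA above DMSO so AC50 marks induction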)). Settings: HepG2 Attagene TRANS-FACTORIAL CAR reporter.
Sequence of Nuclear receptor subfamily 1 group I member 3 (Homo sapiens) (Q14994 whole entry, looked up): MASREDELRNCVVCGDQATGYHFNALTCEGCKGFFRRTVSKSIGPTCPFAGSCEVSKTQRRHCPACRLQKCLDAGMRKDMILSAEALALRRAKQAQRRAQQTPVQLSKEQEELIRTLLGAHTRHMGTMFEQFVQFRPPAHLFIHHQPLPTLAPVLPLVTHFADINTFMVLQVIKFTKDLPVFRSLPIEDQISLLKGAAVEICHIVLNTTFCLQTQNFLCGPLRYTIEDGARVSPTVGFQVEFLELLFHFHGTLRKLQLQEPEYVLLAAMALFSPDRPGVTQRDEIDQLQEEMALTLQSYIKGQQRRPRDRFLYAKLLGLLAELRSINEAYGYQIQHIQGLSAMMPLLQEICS
Experimental: ATG_TRANS is a cell-based, multiplexed-readout assay that uses HepG2, a human liver cell line, with measurements taken at 24 hours after chemical dosing in a 24-well plate.ATG_CAR_TRANS is one of 30 assay component(s) measured or calculated from the ATG_TRANS assay. It is designed to make measurements of mRNA induction, a form of inducible reporter, as detected with fluorescence intensity signals by Reverse transcription polymerase chain reaction (RT-PCR) and Capillary electrophoresis technology.Data from the assay component ATG_CAR_TRANS was analyzed into 1 assay endpoint. This assay endpoint, ATG_CAR_TRANS, was analyzed in the positive analysis fitting direction relative to DMSO as the negative control and baseline of activity. Using a type of inducible reporter, measures of mRNA for gain-of-signal activity can be used to understand the reporter gene at the transcription factor-level as they relate to the gene NR1I3. Furthermore, this assay endpoint can be referred to as a primary readout, because this assay has produced multiple assay endpoints where this one serves a reporter gene function. To generalize the intended target to other relatable targets, this assay endpoint is annotated to the nuclear receptor intended target family, where the subfamily is non-steroidal.
Human liver HepG2 cells are transiently transfected with multiple reporter transcription units (MRTUs) in 6-well plates using FuGene 6 reagent (Roche; 3 ml FuGene/1 mg DNA). The MRTU constructs are regulated by a cis-regulating element (promoter). […] A major difference between the CIS and TRANS system is that in CIS activities of endogenous TFs are measured, whereas the TRANS assay evaluates changes in activities of exogenous, chimeric NR-Gal4 proteins. […] At the end of 24 hour incubation, total RNA was isolated using TriZol reagent (Invitrogen). The isolated RNA is then reverse-transcribed using oligo(dT) primer and Mo-MLV reverse transcriptase (Invitrogen) with DNAse I (Ambion) treatment for 30 min. The one-tenth of the produced cDNA was amplified by PCR using Taq DNA polymerase (Invitrogen) and two reporter sequence-specific primers. The PCR products were fluorescently labeled by primer extension with 6-arboxyfluorescein (6-FAM) 5'-labeled reporter sequence-specific primer (2 min at 95 C, 20 s at 68 C and 10 min at 72 C) and these products were digested with 5U of HpaI (New England Biolabs) for 2h at 37 C. The fragments were purified using Qiaquick PCR columns (Qiagen), analyzed on an ABI 3130xL genetic analyzer (Applied Biosystems) with peak positions identified by using a set of X-rhodamine (ROX)-labeled MapMarker1000 molecular weight standards (BioVentures). The raw capillary electrophoresis data was processed using Attagraph software (Attagene).
With `CCCCOc1ccc(N)cc1` the outcome was “inactive”. `CCN(CC)c1ccc2c(C)cc(=O)oc2c1` was tested, and the outcome was “inactive”. In the case of `CCc1ccc(C(c2ccc(CC)cc2)C(Cl)Cl)cc1`, the outcome is reported as “inactive”. `CC(Cc1ccc(O)c(O)c1)C(C)Cc1ccc(O)c(O)c1` (stereo not given) was tested, and the outcome was “inactive”. In the case of `O=C(O)C(F)(F)C(F)(F)C(F)(F)C(F)(F)C(F)(F)C(F)(F)C(F)(F)C(F)(F)C(F)(F)C(F)(F)C(F)(F)C(F)(F)C(F)(F)F`, the outcome is reported as “inactive”. In the case of `C=C(C)C(=O)OCCC(F)(F)C(F)(F)C(F)(F)C(F)(F)C(F)(C(F)(F)F)C(F)(F)F`, the outcome is reported as “inactive”. In the case of `Cc1ccc(S(=O)(=O)OCC(F)(F)C(F)(F)C(F)(F)C(F)(F)C(F)(F)C(F)F)cc1`, the outcome is reported as “inactive”. For `O=C(C=Cc1ccccc1)OCC=Cc1ccccc1`, the outcome was “inactive”. In the case of `FC(F)(F)C(F)(F)C(F)(F)C(F)(F)C(F)(F)C(F)(F)C(F)(F)Br`, the outcome is reported as “inactive”. For `C=CC(F)(F)C(F)(F)C(F)(F)C(F)(F)C(F)(F)C(F)(F)C(F)(F)C(F)(F)C=C`, the outcome was “inactive”. In the case of `O=P(O)(O)OCCC(F)(F)C(F)(F)C(F)(F)C(F)(F)C(F)(F)C(F)(F)F`, the outcome is reported as “inactive”. `C1COCCN1` was tested, and the outcome was “inactive”. With `O=C(O)C(F)(F)C(F)(F)C(F)(F)C(F)(F)C(F)(F)C(F)(F)C(F)(F)C(F)(F)C(F)(F)C(F)F` the outcome was “inactive”. In the case of `O[Si](c1ccccc1)(c1ccccc1)c1ccccc1`, the outcome is reported as “inactive”. In the case of `FC(F)(F)C(F)(F)C(F)(F)N(C(F)(F)C(F)(F)C(F)(F)F)C(F)(F)C(F)(F)C(F)(F)F`, the outcome is reported as “inactive”. `FC(F)(F)C(F)(F)C(F)(F)C(F)(F)C(F)(F)CCI` was tested, and the outcome was “inactive”. With `O=C(O)C=C(C(F)(F)F)C(F)(F)F` the outcome was “inactive”. In the case of `O=C(O)C(F)(F)C(F)(F)C(F)(F)F`, the outcome is reported as “inactive”. With `FC(F)(F)C(F)(F)C(F)(F)C(F)(F)C(F)(F)C(F)(F)C(F)(F)C(F)(F)CCS` the outcome was “inactive”. `C=CC(=O)OCC(F)(F)C(F)(F)C(F)(F)C(F)(F)C(F)(F)C(F)(F)C(F)(F)F` was tested, and the outcome was “inactive”. For `CCCCNc1ccccc1`, the outcome was “inactive”. In the case of `CC(=O)Nc1ccc(N=Nc2cc(C)ccc2O)cc1`, the outcome is reported as “inactive”. In the case of `O=C(O)C(F)(F)C(F)(F)C(F)F`, the outcome is reported as “inactive”. For `CC(C)=CCCC(C)CCOC(=O)C(C)C` (stereo not given), the outcome was “inactive”. For `FC(F)(F)C(F)(F)C(F)(F)C(F)(F)C(F)(F)C(F)(F)C(F)(F)C(F)(F)F`, the outcome was “inactive”. With `CC(CCl)OP(=O)(OC(C)CCl)OC(C)CCl` (stereo not given) the outcome was “inactive”. For `FC(F)(I)C(F)(F)C(F)(F)C(F)(F)I`, the outcome was “inactive”. In the case of `CS(C)(=O)=O`, the outcome is reported as “inactive”. For `CCCCCCOC(=O)c1ccccc1`, the outcome was “inactive”. With `O=C(O)C(F)(F)C(F)(F)C(F)(F)C(F)(F)C(F)(F)C(F)(F)C(F)(F)C(F)(F)C(F)(F)C(F)(F)C(F)(F)C(F)(F)F` the outcome was “inactive”. With `CCCCCC=O` the outcome was “inactive”. In the case of `CC(C)(C)C(=O)CC(=O)C(F)(F)C(F)(F)C(F)(F)F`, the outcome is reported as “inactive”. In the case of `O=C(Cl)C(F)(F)C(F)(F)C(F)(F)C(F)(F)C(F)(F)C(F)(F)C(F)(F)C(F)(F)F`, the outcome is reported as “inactive”. In the case of `C(=C(c1ccccc1)c1ccccc1)c1ccccc1`, the outcome is reported as “inactive”. For `O=C(O)C(F)(OC(F)(F)C(F)(OC(F)(F)C(F)(OC(F)(F)C(F)(F)C(F)(F)F)C(F)(F)F)C(F)(F)F)C(F)(F)F` (stereo not given), the outcome was “inactive”. For `CCCCCCC(C)OC(=O)CCCCC(=O)OC(C)CCCCCC` (stereo not given), the outcome was “inactive”. `CCCCCCS` was tested, and the outcome was “inactive”. For `O=S(=O)(OCCOC(F)(F)F)C(F)(F)F`, the outcome was “inactive”. With `C=CC(=O)OCC(F)(F)C(F)(F)C(F)(F)C(F)(F)COC(=O)C=C` the outcome was “inactive”. For `OCC(F)(F)C(F)(F)C(F)(F)C(F)(F)C(F)(F)C(F)(F)F`, the outcome was “inactive”.
